# Laboratory results published in PubChem BioAssay (EPA / NIEHS).
# Inconclusive results are not listed. A structure can be active in one record and inactive in another. Activity calls are given as the source filed them. The calls were made as follows, unless noted: active = hit-call score of the fitted dose curve at least 0.9, where 1 is the maximum; inactive = score below 0.9.
# Assays:
# [1] = CCTE_Shafer_MEA_acute_cross_correlation_HWHM: CCTE's Neural Acute Assay for Cross Correlation at Half Width at Half Maximum, Shafer Lab (AID 2284026);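 also: percent change per well from pre-dose baseline in spike cross-correlogram half width; hits are a decrease in cross-correlogram half width relative to DMSO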;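 as to outcome: spontaneous network firing of rat primary cortical neurons on multiwell microelectrode arrays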
# Procedure, shortened: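 Read-out: half width at half maximum of action-potential cross-correlogram, percent change versus pre-treatment baseline, fitted in loss direction against DMSO. Rat cortical cultures, DIV 13 or 15, dosed 0.03-40 uM, 40-min recordings at 37 C.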
# [2] = CCTE_Shafer_MEA_acute_synchrony_index: CCTE's Neural Acute Assay for Synchrony, Shafer Lab (AID 2284027);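 also: network synchrony index of spontaneous spiking in primary rat cortical neurons on MEAs; fitted for loss of signal so actives lower synchrony relative to DMSO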
# Procedure, shortened: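 Acute exposure of rat primary cortical neurons (DIV 13 or 15) at 0.03-40 uM. Synchrony index, 40 min before vs after, as % change relative to DMSO control.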
# [3] = biological target: Estrogen receptor (Homo sapiens) (UniProt P03372); test: CCTE_Deisenroth_AIME_384WELL_LUC_Active: CCTE's 384-well Estrogen Receptor Transactivation Assay with AIME metabolic competence (ERTA luciferase; metabolism positive), Deisenroth Lab (AID 2284030; active = hit-call score of the fitted dose curve at least 0.9, where 1 is the maximum)
# Procedure, shortened: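 Readout: bioluminescent luciferase induction in VM7Luc4E2 cells 24 hour after receiving medium from a 2 h rat hepatic S9 (induced, alginate microsphere) metabolism step. Concentrations 0.002 - 200 uM; activity scaled to 17beta-estradiol positive control.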
# [4] = biological target: Estrogen receptor (Homo sapiens) (UniProt P03372); test: CCTE_Deisenroth_AIME_384WELL_LUC_Inactive: CCTE's 384-well Estrogen Receptor Transactivation Assay without AIME metabolic competence (ERTA luciferase; metabolism negative), Deisenroth Lab (AID 2284038; active = hit-call score of the fitted dose curve at least 0.9, where 1 is the maximum;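 also: VM7Luc4E2 breast cells given medium preincubated 2 h with S9-free microspheres; hits raise estrogen receptor luciferase signal so potencies reflect agonists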)
# Procedure, shortened: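 Metabolism-negative mode: AIME lids stamped in alginate-water, no hepatic S9. 2 h chemical incubation → medium onto VM7Luc4E2 ERTA, 24 h. Readout luciferase luminescence; gain-of-signal fit vs 17beta-estradiol. Conc. 0.002 - 200 uM.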
# [5] = CCTE_Shafer_MEA_dev_firing_rate_mean: CCTE's Neural Network Formation Assay for Mean Firing Rate, Shafer Lab (AID 2284031);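 as to AC50: curve fitted for loss of firing so AC50 reflects decreased mean firing rate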
# Procedure, shortened: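 Extracellular spike frequency, AUC over DIV 5–12 recordings, in rat cortical neuron MEA cultures dosed from plating; loss direction vs DMSO.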
# [6] = CCTE_Shafer_MEA_dev_per_burst_spike_percent: CCTE's Neural Network Formation Assay for Percent of Spikes in a Burst, Shafer Lab (AID 2284032);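 as to AC50: fitted as a decrease in burst spike percentage below DMSO baseline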
# Procedure, shortened: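 Value is trapezoidal AUC over recordings on days 5, 7, 9 and 12 of the well-mean fraction of spikes falling in single-electrode bursts; rat cortical cultures exposed continuously from plating, treatment renewed DIV 5 and 9, fitted downward against DMSO.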
# [7] = CCTE_Shafer_MEA_dev_active_electrodes_number: CCTE's Neural Network Formation Assay for Number of Active Electrodes, Shafer Lab (AID 2284040; active = hit-call score of the fitted dose curve at least 0.9, where 1 is the maximum;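 as to AC50: potency for loss of active electrodes versus DMSO so lower counts are hits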)
# Procedure, shortened: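 Developing rat cortical networks on MEAs, exposed DIV 0–12. Value is the AUC of active-electrode counts (≥5 spikes/min) from days 5, 7, 9, 12, relative to DMSO.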
# Chain of Estrogen receptor (Homo sapiens) (P03372 whole entry, looked up): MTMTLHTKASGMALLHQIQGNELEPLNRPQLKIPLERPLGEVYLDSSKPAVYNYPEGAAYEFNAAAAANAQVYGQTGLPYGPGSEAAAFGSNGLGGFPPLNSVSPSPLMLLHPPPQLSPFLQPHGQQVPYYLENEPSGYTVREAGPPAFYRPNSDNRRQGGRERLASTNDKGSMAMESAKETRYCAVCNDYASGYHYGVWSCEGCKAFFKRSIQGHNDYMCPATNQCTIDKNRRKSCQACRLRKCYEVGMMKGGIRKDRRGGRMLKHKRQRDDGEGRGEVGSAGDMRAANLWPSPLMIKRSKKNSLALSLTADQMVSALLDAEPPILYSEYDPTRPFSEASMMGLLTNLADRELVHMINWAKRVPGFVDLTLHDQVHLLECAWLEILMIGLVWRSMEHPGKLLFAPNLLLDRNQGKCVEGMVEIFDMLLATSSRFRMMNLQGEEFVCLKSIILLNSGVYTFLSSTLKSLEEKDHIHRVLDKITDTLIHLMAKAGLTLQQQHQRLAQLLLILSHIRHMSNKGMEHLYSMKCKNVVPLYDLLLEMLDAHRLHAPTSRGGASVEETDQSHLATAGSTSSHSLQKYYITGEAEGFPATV
smiles,measurement,setting,value
OCc1ccccc1,outcome,[1],inactive
same,outcome,[2],inactive
same,outcome,[3],inactive
same,outcome,[4],inactive
Cn1c(=O)c2[nH]cnc2n(C)c1=O,outcome,[1],inactive
same,outcome,[2],inactive
c1ccc2cc3ccccc3cc2c1,outcome,[1],inactive
same,outcome,[2],inactive
same,outcome,[5],inactive
same,outcome,[6],inactive
same,outcome,[7],inactive
CCCc1ccccc1,outcome,[1],inactive
same,outcome,[2],inactive
same,outcome,[3],inactive
same,outcome,[4],inactive
CC[C@H](C)C(=O)O[C@H]1C[C@H](O)C=C2C=C[C@H](C)[C@H](CC[C@@H](O)C[C@@H](O)CC(=O)O)[C@H]21,outcome,[1],inactive
same,outcome,[2],inactive
same,outcome,[5],inactive
same,AC50,[6],1.92 µM (active)
same,AC50,[7],2.28 µM (active)
CCCCCCCC1CCC(=O)O1 (stereo not given),outcome,[2],inactive
CCOc1ccc2[nH]cc(C(=O)NCc3ccccc3)c(=O)c2n1,outcome,[3],inactive
same,outcome,[5],inactive
same,outcome,[6],inactive
same,outcome,[4],inactive
same,AC50,[7],1.23 µM (active)
COc1cc2c(c(OC)c1OC)-c1ccc(OC)c(=O)cc1[C@@H](NC(C)=O)CC2,outcome,[1],inactive
same,outcome,[2],inactive
same,outcome,[3],inactive
same,AC50,[5],17.9 nM (active)
same,AC50,[6],0.0285 µM (active)
same,outcome,[4],inactive
same,AC50,[7],0.0284 µM (active)
COCc1nnc(-c2ccc[n+]([O-])c2)n1-c1c(Cl)c(Cl)cc2[nH]c(=O)c(=O)[nH]c12,AC50,[1],8.51 µM (active)
same,AC50,[2],14.7 µM (active)
OC(CCl)CCl,outcome,[1],inactive
same,outcome,[2],inactive
O=S(=O)(O)c1ccc(N=Nc2c(O)ccc3cc(S(=O)(=O)O)ccc23)cc1,outcome,[1],inactive
same,outcome,[2],inactive
OC(O)(C(F)C(O)(O)C(F)(F)F)C(F)(F)F,outcome,[5],inactive
same,outcome,[6],inactive
same,AC50,[7],3.9 µM (active)
same,outcome,[7],inactive
O=C1CN(N=Cc2ccc([N+](=O)[O-])o2)C(=O)N1,outcome,[3],inactive
same,outcome,[4],inactive
